Results on 50 molecules are retold here after PubChem BioAssay AID1851 (National Center for Advancing Translational Sciences (NCATS), 2009).

The structures appear in SMILES notation. Hit rate of the full screen: of about 16,000 compounds, about 5,700 (36%) were called active. Not shown: some 24% with an inconclusive outcome. The list shows a part of the results. Values without a mark were called inactive. Calls follow the shape of the dose curve; as a rule, active = well fitted curve in the direction sought with a large enough effect; inconclusive = small, poorly fitted or top-dose-only effect, or effect the other way; inactive = no such curve, though single readings can be large or run the other way.
% is scaled to controls: 0 for no effect and ±100 for the full control effect.

Sequence of Cytochrome P450 1A2 (Homo sapiens) (P05177 whole entry, looked up): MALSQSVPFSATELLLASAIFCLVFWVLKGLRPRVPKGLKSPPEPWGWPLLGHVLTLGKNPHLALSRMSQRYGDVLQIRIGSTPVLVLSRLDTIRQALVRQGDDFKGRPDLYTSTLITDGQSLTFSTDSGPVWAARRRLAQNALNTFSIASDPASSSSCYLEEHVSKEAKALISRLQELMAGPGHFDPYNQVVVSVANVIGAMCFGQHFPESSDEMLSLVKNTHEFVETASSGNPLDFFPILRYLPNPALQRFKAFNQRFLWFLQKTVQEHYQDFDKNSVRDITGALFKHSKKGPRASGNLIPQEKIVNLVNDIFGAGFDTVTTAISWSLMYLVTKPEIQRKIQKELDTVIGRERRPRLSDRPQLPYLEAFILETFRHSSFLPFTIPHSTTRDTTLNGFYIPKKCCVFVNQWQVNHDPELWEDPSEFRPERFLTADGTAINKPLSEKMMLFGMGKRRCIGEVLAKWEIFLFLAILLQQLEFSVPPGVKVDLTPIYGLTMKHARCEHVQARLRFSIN

This experiment has as its target Cytochrome P450 1A2 (Homo sapiens) (UniProt P05177). The experiment in a line: Cytochrome panel assay with activity outcomes. As to conditions: recombinant CYP, pro-luciferin dealkylation, luminescence, p450-cyp1a2; series mostly up to 57.1 µM; activity, negative = inhibition: at the top concentration.
Consider `CCOc1ccc2nc(C)cc(Nc3ccc4c(c3)OCCO4)c2c1`, for which the AC50 is 4.47 µM (active).

Turning to `N#C/C(=C(/O)CN1CCCCC1)c1nc(-c2ccc(Cl)cc2)cs1`, the AC50 was 6.31 µM (active).

Turning to `COc1ccccc1Cn1c(=S)[nH]c2cc(C(=O)N3CCN(C)CC3)ccc2c1=O`, the “activity, negative = inhibition” value is -25.6%.

In the case of `Clc1ccc(SCc2cc(-c3ccccc3)no2)cc1`, the AC50 was 6.31 µM (active).

Consider `COc1ccc(C2/C(=C(/O)c3ccc(Cl)cc3)C(=O)C(=O)N2CCN2CCOCC2)c(OC)c1` (stereo not given), for which the “activity, negative = inhibition” value is -25.5%.

Consider `O=C(COc1ccc(Cl)cc1)NCCC1=CCCCC1`, for which the AC50 is 11.2 µM (active).

On to `Cc1ccc(Sc2nc(C)cc(C)c2S(C)(=O)=O)cc1`, for which the AC50 is 10 µM (active).

Regarding `CN(C)C(=O)c1ccc(-c2cncnc2NCCc2cnc[nH]2)cc1`, the AC50 was 12.6 µM (active).

As for `COCC(=O)N1CCC[C@@]2(CCN(Cc3ccc(C#N)cc3)C2)C1`, the “activity, negative = inhibition” value is 0.305%.

`O=C(O)c1ccc(Sc2nnnn2-c2ccccc2)c([N+](=O)[O-])c1`: the “activity, negative = inhibition” value is -12%.

Turning to `COC(=O)c1[nH]c2ccc(Br)cc2c1NC(=O)CN1CCN(C2CCCCC2)CC1`, the AC50 is 12.6 µM (active).

Turning to `CO[C@H]1C[C@@H](O[C@@H]2[C@H](C)[C@H](O[C@@H]3O[C@@H](C)C[C@@H](N(C)C)[C@@H]3O)[C@H](C)C[C@]3(CO3)C(=O)[C@H](C)[C@H](O)[C@H](C)[C@H](C)OC(=O)[C@@H]2C)O[C@@H](C)[C@H]1O`, the activity, negative = inhibition is 1.17% [at 25.6 µM].

For the molecule `O=C(/C=C\C=C/c1ccc2c(c1)OCO2)N1CCCCC1`, the AC50 is 3.16 µM (active).

On to `CSC(=N)N`, for which the “activity, negative = inhibition” value was -5.29%.

As to `N[C@H](CCC(=O)NCC(=O)O)C(=O)O`, the “activity, negative = inhibition” value was -17.4%.

In the case of `C/C(CCC(=O)OC[C@@H]1O[C@H](C#Cc2ccccc2)C=C[C@@H]1Oc1ccc(C)cc1)=N/O[C@@H](C)c1cc(-c2c(C)cc(C)cc2C)no1`, the activity, negative = inhibition is -4.43% [at 11.4 µM].

With `C[C@H]1[C@H](C)OC(=O)C[C@H](O)C[C@H](O)C[C@H](O)CC[C@H](O)[C@H](O)CC(=O)C[C@H](O)[C@H](C(=O)O)[C@H](O)C[C@H](O[C@@H]2O[C@@H](C)[C@H](O)[C@@H](N)[C@@H]2O)C=CC=CC=CC=CCCC=CC=C[C@@](C)(O)[C@H]1O`, the “activity, negative = inhibition” value is 12.4% [at 11.4 µM].

As for `COc1ccc(CNc2nc(-c3cccc(NS(C)(=O)=O)c3)nc3ccccc23)c(OC)c1`, the AC50 was 15.8 µM (active).

Turning to `COc1ccc(C2C(C#N)=C(N)OC3=C2C(=O)CC(C)(C)C3)c([N+](=O)[O-])c1OC` (stereo not given), the “activity, negative = inhibition” value is -9.67%.

Take `CC(Oc1ccc(Cl)cc1Cl)C(=O)/C=C/N(C)C` (stereo not given): the AC50 was 7.08 µM (active).

For `CCC/C=C(\CCC)C(NP(=O)(c1ccccc1)c1ccccc1)c1ccc(C(F)(F)F)cc1` (stereo not given), the “activity, negative = inhibition” value is -7.24%.

`CC(C)(C)N1C(=O)[C@H]2[C@@H]3[C@H](O)C=CC(=O)[C@H]3CC[C@H]2C1=O`: the “activity, negative = inhibition” value is -5.4% [at 11.4 µM].

For the molecule `CC(=O)Nc1ccc(Cc2ccc3[nH]c(=O)cc(C)c3c2)cc1`, the activity, negative = inhibition is -17% [at 11.4 µM].

As to `CC(=O)N[C@@H](CC(=O)O)C(=O)O`, the activity, negative = inhibition was -4.66% [at 25.6 µM].

Regarding `Cc1ccc(CCN2CC(C(=O)NCCN3CCOCC3)CC2=O)cc1` (stereo not given), the “activity, negative = inhibition” value is -19.1%.

Take `O=C(Nc1cccc(F)c1)Nc1ccccn1`: the concentration at half-maximal activity (AC50) is 2 µM (active).

Consider `COc1ccccc1-c1nccc(-n2ccnc2)n1`, for which the half-maximal activity concentration (AC50) was 0.158 µM (active).

Regarding `CN1CCc2c(c3ccccc3n2Cc2ccccc2)C1`, the AC50 is 5.01 µM (active).

In the case of `CC1(C)CCCN(C(=O)c2coc(=O)c(Br)c2)C1`, the “activity, negative = inhibition” value is -24%.

As to `CCn1c(C)nc2cc(C(=O)NNS(=O)(=O)c3ccccc3F)ccc21`, the AC50 is 25.1 µM (active).

`CC(=O)N1CCC2(CCCN(c3ncccn3)C2)CC1`: the “activity, negative = inhibition” value was -19.5%.

As for `O=C(CN1C(=O)C2C3C=CC(C3)C2C1=O)Nc1ccc(C(=O)O)cc1` (stereo not given), the AC50 result was “inactive”.

`CN(Cc1ccco1)c1ncnc2ccc(-c3ccc4c(c3)OCO4)cc12`: the AC50 was 0.501 µM (active).

In the case of `Cc1ccc(NC(=O)Nc2nc(-c3ccc(C)s3)cs2)cc1`, the AC50 was 1.58 µM (active).

With `COC(=O)c1ccc(C(NC(=O)c2ccco2)[C@]2(C)C[C@H]2C2CCCCC2)cc1` (stereo not given in full), the “activity, negative = inhibition” value is -13.3%.

As for `O=c1c2cc(Br)ccc2[nH]c(=S)n1Cc1cccnc1`, the AC50 is 0.251 µM (active).

On to `Cc1ccc(C)c(/C(O)=C2/C(=O)C(=O)N(CCN3CCOCC3)C2c2ccco2)c1` (stereo not given), for which the AC50 was 25.1 µM (active).

For `CC(C)Oc1ccc2ccccc2c1C=O`, the AC50 was 1.12 µM (active).

As for `Cc1cccc(Nc2cc(Cl)nc(SCC(=O)O)n2)c1C`, the “activity, negative = inhibition” value is 0.128%.

Take `Cn1c(=O)cnc2cnc(Oc3ccccc3)nc21`: the AC50 is 10 µM (active).

Regarding `CCCOc1ccc(C2C(=O)N(C3CCCCC3)CC(=O)N2C2CC2)cc1OC` (stereo not given), the “activity, negative = inhibition” value was -13.6%.

Regarding `CNc1nc(-c2c(C)noc2C)nc2ccccc12`, the AC50 is 0.0501 µM (active).

As for `CN1CCN(c2ncc3nc(-c4ccc(Cl)cc4)c(=O)n(C4CC4)c3n2)CC1`, the AC50 was 15.8 µM (active).

As to `Cc1ccc(/C=N/NC(=O)CSc2nc3ccccc3n2C)s1`, the AC50 was 2.51 µM (active).

With `C=CCSc1nnc(NC(=O)COc2ccc3ccccc3c2)s1`, the “activity, negative = inhibition” value is -21.5%.

For `Cc1nc(N=Nc2cc(S(=O)(=O)O)ccc2S(=O)(=O)O)c(COP(=O)(O)O)c(C=O)c1O`, the “activity, negative = inhibition” value was -11.6%.

As to `CCOC(=O)C1CN(S(=O)(=O)c2cccc(C(F)(F)F)c2)c2cc(CC(=O)OC)ccc2O1` (stereo not given), the “activity, negative = inhibition” value is 3.52%.

Take `C[C@@H]1/C=C\CC(=O)OC[C@H](C)C(=O)N[C@@H](Cc2ccccc2)C(=O)OC1`: the activity, negative = inhibition was -0.511% [at 11.4 µM].

As for `CCCn1nc(Oc2nc(NCC)nc(NC(C)C)n2)ccc1=O`, the “activity, negative = inhibition” value was -6.37%.

Take `COc1ccc(Nc2ncc3c(n2)CC(c2ccc(C)cc2)CC3=O)cc1` (stereo not given): the AC50 is 14.1 µM (active).

One may read the AC50 as the concentration at which the activity in the assay is half-maximal.
